Consider 19 compounds from PubChem BioAssay AID624331 (National Center for Advancing Translational Sciences (NCATS), 2012).

Results filed as inconclusive are left out. Where a call stands in place of a potency, no number is given. The source made the active and inactive calls. Calls follow the shape of the dose curve; as a rule, active = well fitted activation curve with a large enough effect; inconclusive = small, poorly fitted or top-dose-only effect; inactive = no such curve, though single readings can be large or run the other way.

The experiment in a line: qHTS assay for re-activators of p53 using a Luc reporter: Hit Validation with no p53 Expressed. Particulars: p53-null cells, luciferase reporter counter-screen; series mostly up to 46.1 µM. The method in brief: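 Counter-screen of primary hits in a cell line not transfected with p53, in Opti-MEM with 10% FBS; compounds at several concentrations (10 mM stock, 1:5; top 46.1 µM in well), 24 h at 37 deg C, 5% CO2. Luminescence read after 10 min with Amplite reagent.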
Background: In qHTS, concentration-response curves come from the screen itself.
For `c1ccc2nc(-c3ccc(N4CCOCC4)cc3)ccc2c1`, the Potency result is “inactive”.
The entry for `O=C(Nc1ccc(OC(F)(F)F)cc1)c1cnc2n(c1=O)CCS2` is “inactive”.
In the case of `CN1CCN(C(=O)c2cc3ccccc3cc2O)CC1`, the Potency entry was “inactive”.
`COc1ccccc1C(=O)CSc1nccn1C`: the Potency result was “inactive”.
On to `O=C(N/N=C/c1ccccc1O)C1CC(=O)N(c2ccc(Cl)cc2)C1` (centres undefined), for which the Potency entry is “inactive”.
With `O=C(Cc1ccccc1)Nc1ccc(NC(=O)c2cccnc2)cc1`, the Potency result is “inactive”.
`CCCC(=O)NC(c1cccs1)c1cc([N+](=O)[O-])c2cccnc2c1O` (centres undefined): the Potency entry was “inactive”.
Regarding `Nn1cnnc1N/N=C\c1ccc(-c2ccccc2[N+](=O)[O-])o1`, the Potency result is “inactive”.
`Cc1cc(C(=O)Nc2nc3c(s2)CCCC3)cs1`: the Potency entry is “inactive”.
In the case of `COc1nnc(-c2ccc(C)c(S(=O)(=O)N(C)C)c2)c2ccccc12`, the Potency result is “inactive”.
In the case of `CCc1ccc2[nH]c(=O)c(CN(CCN3CCCC3)C(=O)NC3CCCCC3)cc2c1`, the Potency entry is “inactive”.
Turning to `Cc1ccc(C(=O)CC(=O)COc2ccc(Cl)cc2)cc1`, the Potency entry is “inactive”.
For the compound `COC(=O)c1c(C)[nH]c(C(=O)/C=C/c2ccccc2)c1C`, the Potency entry was “inactive”.
Regarding `Clc1ccc(C2=NNC(=NCC3CCCO3)SC2)cc1` (centres undefined), the Potency result was “inactive”.
For the compound `CC(C)C(=O)OCC(=O)Nc1ccc(N=Nc2ccccc2)cc1`, the Potency entry was “inactive”.
Take `Cc1ccc(OC(=O)c2cccc(S(=O)(=O)N3CCCC3)c2)c(-n2nc3ccccc3n2)c1`: the Potency entry was “inactive”.
`COc1ccc([N+](=O)[O-])cc1NC(=O)CSCc1ccc(Br)cc1`: the Potency entry was “inactive”.
The entry for `CC(C)(C)c1ccc(S(=O)(=O)N2CCSC2)cc1` is “inactive”.
For `Cc1ccnc(NC(=O)CCC2CCCCC2)c1`, the Potency entry is “inactive”.
